In PubChem BioAssay (NCI):
About 83,000 compounds went through this panel and 20% of them were active in at least one assay; those are over-represented in the sample as a whole.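 Assay: single dose, 48 h. Readout: percent growth (0 = no net growth; negative = cell death). Active: <10.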 A number with no mark means an inactive call. Calls of active or inactive are those of the source.

Legend:
Experiment in all cases: NCI-60 one-dose screen, 48 h (100 = growth as untreated, 0 = no growth, -100 = all killed)
SK-MEL-2 melanoma = conditions: 10 µM unless noted
EKVX NSCLC = conditions: 10 µM unless noted
SN12C renal = conditions: 10 µM unless noted
UO-31 renal = conditions: 10 µM unless noted
TK-10 renal = conditions: 10 µM unless noted
ACHN renal = conditions: 10 µM unless noted
CAKI-1 renal = conditions: 10 µM
A498 renal = conditions: 10 µM unless noted
CCRF-CEM leukemia = conditions: 10 µM unless noted
MOLT-4 leukemia = conditions: 10 µM unless noted
SR leukemia = conditions: 10 µM unless noted
OVCAR-8 ovarian = conditions: 10 µM unless noted
OVCAR-5 ovarian = conditions: 10 µM unless noted
OVCAR-4 ovarian = conditions: 10 µM unless noted
SK-OV-3 ovarian = conditions: 10 µM unless noted
IGROV1 ovarian = conditions: 10 µM unless noted
OVCAR-3 ovarian = conditions: 10 µM unless noted
HS 578T breast = conditions: 10 µM unless noted
NCI/ADR-RES ovarian = conditions: 10 µM unless noted
RPMI-8226 leukemia = conditions: 10 µM unless noted

Structure (SMILES) | growth (SK-MEL-2 melanoma) | growth (EKVX NSCLC) | growth (SN12C renal) | growth (UO-31 renal) | growth (TK-10 renal) | growth (ACHN renal) | growth (CAKI-1 renal) | growth (A498 renal) | growth (CCRF-CEM leukemia) | growth (MOLT-4 leukemia) | growth (SR leukemia) | growth (OVCAR-8 ovarian) | growth (OVCAR-5 ovarian) | growth (OVCAR-4 ovarian) | growth (SK-OV-3 ovarian) | growth (IGROV1 ovarian) | growth (OVCAR-3 ovarian) | growth (HS 578T breast) | growth (NCI/ADR-RES ovarian) | growth (RPMI-8226 leukemia)
C#C[C@]1(O)CC[C@H]2[C@@H]3CC=C4c5sc(C6CC6)nc5CC[C@]4(C)[C@H]3CC[C@@]21C | 90% | 80.1% | 86.1% | 68.8% | 124% | 91.4% | 79.6% | 99.9% | 58.7% | 46.8% | 46.5% | 88.3% | 85.7% | 107% | 116% | 97.9% | 89.2% | 68.1% | 84.6% | –
COc1cc(C2=NN(C(C)=O)C(c3ccc(N4CCOCC4)cc3)C2)cc(OC)c1OC (stereo not given) | 97% | 101% | 98.3% | 84% | 108% | 99.6% | 94.7% | 78.7% | 97.3% | 106% | 108% | 101% | 103% | 107% | 97.4% | 98.5% | 120% | 108% | 99.5% | –
COc1cc(NC2=C(Cl)C(=O)c3nc(C)ccc3C2=O)cc(OC)c1 | 5.03% (active) | 74.7% | -63.3% (active) | -94.6% (active) | -50.1% (active) | -99.6% (active) | -96.5% (active) | 71.1% | 2.72% (active) | 8.29% (active) | -3.19% (active) | -0.815% (active) | 22% | -93.3% (active) | – | -23.1% (active) | – | -32.8% (active) | -1.26% (active) | -39.7% (active)
O=C(Nc1cccc(-c2nc(-c3ccc(NC(=O)c4cccnc4)cc3Cl)no2)c1)Nc1ccc(NC(=O)C2CC2)c(C(F)(F)F)c1 | -55% (active) | -28% (active) | -60.8% (active) | 17.8% | -20.4% (active) | 9.95% (active) | -72.7% (active) | -69.6% (active) | -16.3% (active) | -39.7% (active) | -14.4% (active) | -16.8% (active) | -65.6% (active) | -74.1% (active) | -48.3% (active) | -55.4% (active) | -74.7% (active) | -31% (active) | 64.1% | –
CN(c1ccc(Cl)cc1)S(=O)(=O)c1ccc(-c2cnc(C3CC3)o2)cc1 | 63.7% | 47% | 29.8% | 47.3% | 75.8% | 33.6% | 5.6% (active) | 12.8% | 17.1% | 16.8% | 8.67% (active) | 30.7% | 38.3% | 54.7% | 84.1% | 28.8% | 9.18% (active) | 49.3% | 13.6% | –
O=[N+]([O-])c1ccc(-c2nnc(SCc3ccc(O)c4ncccc34)o2)cc1 | 25% | 27.3% | 17.1% | 7.09% (active) | 29.2% | 12.6% | 22.9% | 27.7% | 19.2% | 25.1% | 45% | 22% | 49% | – | 11.1% | 31.7% | 8.31% (active) | 2.14% (active) | 25.3% | 15%
O=C(CN1C(=O)S/C(=C\c2ccccc2)C1=O)Nc1ccc(C(=O)/C=C/c2cc3ccccc3nc2Cl)cc1 | 83.1% | 65.3% | 91.2% | 57.7% | 84.9% | 83% | 64.1% | 86% | 77.2% | 51.4% | 42.4% | 81.9% | 99.5% | – | 82.5% | 80.4% | 85.6% | 96.1% | 88.8% | 26.2%
CCOC(=O)c1nn(-c2ccccc2)c(=O)c2c(N)c(C#N)c(-c3cccs3)cc12 | 98.4% | 83.9% | 75.1% | 50.9% | 115% | 54.4% | 62.8% | 102% | 99.5% | 97% | 96% | 54.5% | 88.8% | – | – | 64% | 109% | 32.9% | 59.8% | 74.4%
O=S(=O)(Nc1ccc(C2CC2)cc1)c1ccc(-c2cnc(C3CC3)o2)cc1 | 64.8% | 78.4% | 75% | 71.3% | 101% | 87.6% | 27.5% | 60% | 57.9% | 41.3% | 31.1% | 80.2% | 94.2% | 67.1% | 87% | 58.2% | 53.2% | 69% | 47.7% | –
COc1cc(/C=N/n2cnc3oc(-c4ccccc4)cc3c2=N)cc(CN2CCN(C)CC2)c1O | 113% | 99.3% | 80.4% | 74% | 113% | 83.1% | 73.3% | 72.2% | 66.9% | 76.4% | 35.2% | 93.9% | 105% | – | – | 61.7% | 110% | 68% | 98.7% | 95.8%
CCCCSc1nnc(-c2ccc(-c3ccc(Cl)cc3)nc2C)o1 | 106% | 95.4% | 98.2% | 93.4% | 109% | 104% | 95.4% | 71% | 99.7% | 96.3% | 95.5% | 109% | 101% | – | 111% | 99.1% | – | 105% | 99.8% | 103%
CCC(=O)Nc1cc(Nc2cc(NC3CC3)n3ncc(C#N)c3n2)ccc1C | 32.6% | 39.1% | 43.4% | 19.7% | 15.5% | 13.8% | 14.7% | -21.5% (active) | 17.1% | 40.1% | 24.5% | 43.4% | 18.4% | 17.1% | 21.6% | 6.78% (active) | 26.2% | -17.4% (active) | 44.2% | –
O=C(CN1CCN(c2cc(=O)n(-c3ccccc3)c3ccccc23)CC1)Nc1ccc([N+](=O)[O-])cc1 | 101% | 88.7% | 87.2% | 62% | 93.3% | 87% | 98.1% | 88.2% | 98% | 90% | 88.6% | 91.3% | 98.7% | 65.9% | 99.3% | 84.3% | 90.9% | 89.9% | 91.1% | –
C#C[C@]1(O)CC[C@H]2[C@@H]3CC=C4c5sc(Nc6cc(OC)ccc6OC)nc5CC[C@]4(C)[C@H]3CC[C@@]21C | 31.8% | 42.9% | 49% | 12.8% | 84.7% | 36.5% | 28% | -28.3% (active) | 13.9% | -5.93% (active) | 3.13% (active) | 40.1% | 56.7% | 64.3% | 5.82% (active) | 47.9% | 59.2% | -13.8% (active) | 55.6% | –
NS(=O)(=O)c1ccc(-n2cc(CC=O)nn2)cc1 | 109% | 99.2% | 106% | 87.7% | 98.5% | 107% | 92.2% | 96% | 110% | 103% | 101% | 106% | 104% | 101% | – | 102% | 109% | 104% | 104% | 109%
O=S(=O)(Nc1cc(Cl)cc(Cl)c1)c1ccc(-c2cnc(C3CC3)o2)cc1 | 56.8% | 43.9% | 50.6% | 53% | 76.1% | 53.3% | 11.8% | 15.7% | 17.2% | 32.6% | 29.5% | 47% | 45.6% | 63.6% | 70.2% | 40.7% | 17.2% | 36.7% | 18.8% | –
